An excerpt weighted towards active compounds, which were near 3.1% of everything screened.
PAFAH1B3 inh – PAFAH1B3 enzyme inhibitors, primary screen, biochemical, fluorescence polarization, human | recombinant PAFAH1B3, FP-rhodamine probe | actives 0.28% (n = 340,000) | inhibition, % at 3.39 µM;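 active = inhibition above the screen-wide average of all tested compounds plus 3 SD, cut at about 25% in these data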
Target sequence (Q15102 whole entry, looked up): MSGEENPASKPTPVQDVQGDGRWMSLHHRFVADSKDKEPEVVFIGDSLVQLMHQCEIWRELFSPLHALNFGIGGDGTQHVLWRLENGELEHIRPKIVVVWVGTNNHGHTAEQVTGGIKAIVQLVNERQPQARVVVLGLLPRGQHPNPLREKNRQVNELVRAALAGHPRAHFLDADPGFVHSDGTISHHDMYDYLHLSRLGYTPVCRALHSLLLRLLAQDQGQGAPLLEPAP
pPAFAH FP inh – pPAFAH enzyme inhibitors, primary screen, biochemical, fluorescence polarization, human; inhibition, % at 3.39 µM; Platelet-activating factor acetylhydrolase (Homo sapiens), Q13093; actives 1.5% (n = 330,000); AID 463082, 2010; recombinant pPAFAH, FP-rhodamine probe fluorescence polarization;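 active = inhibition above the mean inhibition across the screen plus 3 SD, cut at about 25% in these data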;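 also: inhibitors block binding of the rhodamine activity-based probe so polarization drops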
Target sequence (Q13093 whole entry, looked up): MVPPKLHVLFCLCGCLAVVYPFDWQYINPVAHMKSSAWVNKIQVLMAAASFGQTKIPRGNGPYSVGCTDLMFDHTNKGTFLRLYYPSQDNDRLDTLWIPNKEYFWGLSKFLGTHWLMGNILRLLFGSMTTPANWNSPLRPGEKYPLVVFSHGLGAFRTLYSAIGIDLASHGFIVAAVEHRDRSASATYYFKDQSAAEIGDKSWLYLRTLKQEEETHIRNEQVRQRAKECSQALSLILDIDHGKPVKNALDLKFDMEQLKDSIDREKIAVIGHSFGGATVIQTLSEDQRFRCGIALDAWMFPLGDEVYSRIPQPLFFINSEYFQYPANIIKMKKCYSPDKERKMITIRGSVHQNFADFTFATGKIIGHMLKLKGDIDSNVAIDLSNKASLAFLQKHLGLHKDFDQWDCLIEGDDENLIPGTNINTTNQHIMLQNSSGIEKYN
PAFAH1B2 FP inh – PAFAH1B2 enzyme inhibitors, primary screen, biochemical, fluorescence polarization, human; Platelet-activating factor acetylhydrolase IB subunit alpha2 (Homo sapiens), P68402; AID 492953, 2010; actives 1.2% (n = 340,000); recombinant PAFAH1B2, FP-rhodamine activity probe; inhibition, % at 3.39 µM;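 active = inhibition above the mean of all tested compounds plus 3 SD, cut at about 24% in these data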
Rin1-Abl PPI inh – inhibitors of Rin1-Abl protein binding, primary screen, biochemical, TR-FRET | actives 0.4% (n = 360,000) | inhibition, % at 7.35 µM | AID 588664, 2011 | Tyrosine-protein kinase ABL1 (Homo sapiens) + Ras and Rab interactor 1 (Homo sapiens), …; in the data active = inhibition above about 5%, passing the limit was not always enough
PAFAH2 FP inh – PAFAH2 enzyme inhibitors, primary screen, biochemical, fluorescence polarization, human | Platelet-activating factor acetylhydrolase 2, cytoplasmic (Homo sapiens), Q99487 | recombinant PAFAH2, FP-rhodamine activity probe | inhibition, % at 3.39 µM | actives 0.99% (n = 340,000);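 active = inhibition above the mean over all tested compounds plus 3 SD, cut at about 30% in these data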;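 also: inhibitors block probe labeling of enzyme so polarization drops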
eLon inh – inhibitors of E. coli Lon protease, primary screen, biochemical, fluorescence polarization; purified E. coli Lon protease; inhibition, % at 7.94 µM; AID 602123, 2011; P0A9M0; actives 0.42% (n = 360,000); in the data active = inhibition above about 13%, passing the limit was not always enough
Each line names hits and unclear results; the compound was inactive in the other large screens.

CCOC(=O)Cc1csc(NC(=O)CSc2nc(-c3ccccc3)c(C#N)c(=O)[nH]2)n1	PAFAH1B2 FP inh 65.1
C#Cc1ccc(CN2CCC(Oc3ccc(C(=O)NCc4ccccn4)cc3)CC2)cc1	none
O=C(OCC(=O)N1CCOCC1)c1ccc2[nH]c3c(c2c1)CCCC3	none
O=C(Cc1ccc(S(=O)(=O)N2CCOCC2)s1)Nc1cc(Cl)ccc1Cl	pPAFAH FP inh 27.6, PAFAH2 FP inh 41.2
NC(=O)c1cc(N)ccc1N1CCCC1	none
Cc1ccc(SCC2(O)CCN(C(=O)c3ccc(Cl)cc3)CC2)cc1	pPAFAH FP inh 28.4
CSc1ccc(CN2CCC2(C)C(=O)Nc2cccc(Oc3ccccc3)c2)cc1 (stereo unspecified)	none (no result: PAFAH1B3 inh, pPAFAH FP inh, PAFAH1B2 FP inh, PAFAH2 FP inh)
COc1ccc(CNC(=O)COC(=O)CCC2CCCCC2)cc1	pPAFAH FP inh 30.7
Cc1ccc(S(=O)(=O)/N=C2\C=C(Nc3cccc(C(=O)O)c3)C(=O)c3ccccc32)cc1	PAFAH1B3 inh 65, PAFAH1B2 FP inh 36, PAFAH2 FP inh 51
Oc1ccc(/C=C/c2ccnc3ccccc23)cc1	none
Cc1cc2nc(-c3ccc(Cl)cc3)c(CC(C)(C)C)n2c(C)c1Br	none (no result: PAFAH1B3 inh, pPAFAH FP inh, PAFAH1B2 FP inh, PAFAH2 FP inh)
COc1ccccc1NC(=O)/C=C\C(=O)O	none
CCN1CCN(C(=O)c2ccc(CSc3ccc(C)cc3)cc2)CC1	PAFAH1B2 FP inh 40.0
COc1cc(CC(=O)OCC(=O)NC2CCCCC2C)cc(OC)c1OC (stereo unspecified)	none
CCOc1ccc(NS(=O)(=O)c2cc3c4c(c2)CCN4C(=O)CC3)cc1	pPAFAH FP inh 25
CC1(COS(N)(=O)=O)CCCCC1	PAFAH1B2 FP inh 34.6
CC1CCN(S(=O)(=O)c2cnc(Cl)c(Br)c2)CC1	PAFAH1B2 FP inh 25.6
OCCN1CCN(CC/C=C2/c3ccccc3Sc3ccc(C(F)(F)F)cc32)CC1	none
COc1ccccc1NS(=O)(=O)c1ccc(N/N=C/c2ccccc2OCC(=O)O)c([N+](=O)[O-])c1	pPAFAH FP inh 28.6
Cc1[nH]c2ccccc2c1/C=N/NC(=O)c1cccc(S(=O)(=O)Nc2ccccc2Cl)c1	none
NS(=O)(=O)c1ccc(N/N=C/c2ccccc2C(=O)O)c([N+](=O)[O-])c1	none
CC(C)(C)SCCNS(=O)(=O)c1ccc(C#N)cc1	none
CC(=O)Nc1cccc(NC(=O)COC(=O)C2CC3CCCC(C2)C3=O)c1 (stereo unspecified)	none
CC1(C)CC=CC(COC(=O)c2ccccc2C(=O)O)C1 (stereo unspecified)	PAFAH1B2 FP inh 29 (no result: pPAFAH FP inh)
CCC(=O)N1CCc2cc(S(=O)(=O)NC(Cc3ccccc3)C(=O)NC3CCCCC3)ccc21 (stereo unspecified)	none (no result: pPAFAH FP inh)
CNC(=S)Nc1ccc(C23CC4CC(CC(C4)C2)C3)cc1	none
O=C(NCC1CCCC(CNC(=O)Nc2ccc(Cl)cn2)C1)Nc1ccc(Cl)cn1 (stereo unspecified)	PAFAH1B2 FP inh 26.3
CNCc1ccccc1Sc1cc(O)ccc1O	pPAFAH FP inh 24.8
Cc1ccc2cc(CCNS(=O)(=O)c3ccc(Br)cc3)c(=O)[nH]c2c1C	PAFAH1B2 FP inh 29.9
Cc1ccc(NS(=O)(=O)c2ccc3c(c2)N(C)CCO3)cc1	pPAFAH FP inh 28.1
COc1ccc(NC(=O)CN(C)C(=O)c2ccc3[nH]c4c(c3c2)CC(C)CC4)cc1 (stereo unspecified)	none
CC(C)(C)NC(=O)NC(=O)COC(=O)CCC1CCCC1	pPAFAH FP inh 30.9
COC(=O)\C(C(C)=O)=C(/C=C/C=C/C=C/N(C)C)N(C)C	pPAFAH FP inh 31.7
S=c1[nH]nc(-c2cc(-c3ccccc3)n[nH]2)n1/N=C/C=C/c1ccco1	pPAFAH FP inh 26.1 (no result: PAFAH1B3 inh, PAFAH1B2 FP inh, PAFAH2 FP inh)
CCN1CCc2c(sc(N)c2C#N)C1	none
COc1ccc(-c2csc(N)n2)cc1F	none
CCCCc1cc(=O)oc2cc(C)cc(OCC(=O)NC(Cc3ccc(Cl)cc3)C(=O)O)c12 (stereo unspecified)	PAFAH1B2 FP inh 30
CC(C)n1c(=S)[nH]c2scc(-c3cccs3)c2c1=O	pPAFAH FP inh 32.7
COc1ccc(C(=O)NCC(=O)OCC(=O)NC2CCCCCC2)cc1OC	none
CC(C)(C)c1ccc(OCC(=O)N2CCN(c3ncccn3)CC2)cc1	pPAFAH FP inh 26
Cc1ccc(C2=NN(CC(=O)NCCN(CC(C)C)CC(C)C)C(=O)CC2)cc1	none
CC(OC(=O)c1cc(Br)ccc1O)C(=O)Nc1ccc(S(=O)(=O)N2CCCC2)cc1 (stereo unspecified)	pPAFAH FP inh 26.3
COc1ccc(/C=C/C(=O)OCC(=O)N2c3ccccc3CC2C)cc1 (stereo unspecified)	none (no result: PAFAH1B3 inh, pPAFAH FP inh, PAFAH1B2 FP inh, PAFAH2 FP inh)
O=C(Nc1ccc(S(=O)(=O)Nc2cnc3ccccc3n2)cc1)c1ccccc1Br	none
Cc1noc(C)c1C(=O)OC(C)C(=O)NC(C)c1ccc(Cl)cc1Cl (stereo unspecified)	none
CCOc1ccc(OCCCC(=O)N2CCN(S(=O)(=O)c3ccc(Cl)cc3)CC2)cc1	Rin1-Abl PPI inh 57.9
Cc1ccc(NC(=S)Nc2ccc3nc(-c4ccccn4)c(-c4ccccn4)nc3c2)cc1C	eLon inh 120
COC(=O)C(C)(C)c1cccnc1C#N	none (no result: pPAFAH FP inh)
COc1ccc(/C(C)=N/Nc2cccc(C(=O)O)c2)cc1OC	none
COc1ccc(C2(C)NC(=O)N(CC(=O)Nc3ccc4[nH]c(=O)[nH]c4c3)C2=O)cc1 (stereo unspecified)	none
CCOc1ccc(NS(=O)(=O)c2ccc(C(=O)N3CCCC3)cc2)cc1	pPAFAH FP inh 25
O=C(COc1ccccc1)N1CCN(S(=O)(=O)c2ccc(Cl)cc2)CC1	PAFAH1B2 FP inh 30.6
Nc1nc(-c2ccc(F)cc2)cs1	PAFAH1B2 FP inh 54.9
O=C(NCC(=O)N1CCN(S(=O)(=O)c2ccccc2F)CC1)c1ccc2c(c1)OCO2	none
O=C(CCNS(=O)(=O)c1ccc(Br)cc1)NCCCSc1ccccc1	PAFAH1B2 FP inh 26
O=C(/C=C/c1ccc(Cl)c(C(F)(F)F)c1)N1CCN(c2ccccn2)CC1	pPAFAH FP inh 29, PAFAH2 FP inh 40
O=C(Nc1ccn(CCCNCCN2CCOCC2)c(=O)n1)OCc1ccccc1	none (no result: pPAFAH FP inh)
CC(C)NC(=O)COC(=O)c1ccc(Oc2ccccc2)cc1	pPAFAH FP inh 26, PAFAH2 FP inh 67
COc1ccc(S(=O)(=O)NCC(=O)N(CC(=O)NCc2ccccc2)Cc2ccco2)cc1	none
COc1ccc(CN(C)C(=O)[C@H]2O[C@@H](n3ccc(=O)[nH]c3=O)[C@H](O)[C@@H]2O)cc1OC	none (no result: PAFAH1B3 inh, pPAFAH FP inh, PAFAH1B2 FP inh, PAFAH2 FP inh)
COc1ccc(OC)c(N(C)S(=O)(=O)c2cc3c(cc2C)NC(=O)CO3)c1	none
COc1cc(-c2cc(=O)c3c(O)c(OC)c(OC)c(O)c3o2)ccc1O	pPAFAH FP inh 26.4
CCOc1ccc(NS(=O)(=O)c2ccc(C(=O)N3CCC3)cc2)cc1	pPAFAH FP inh 46
NC(=O)C1CCN(CCS(=O)(=O)c2ccc(Cl)cc2)CC1	none
O=C(CCCC(=O)N1CCc2ccccc21)N1CCc2ccccc21	none (no result: pPAFAH FP inh)
N#Cc1ccc(C(=O)OCC(=O)Nc2cccc(S(=O)(=O)NC3=NCCC3)c2)cc1	none
CC(C)(C)OC(=O)N[C@H](Cc1ccccc1)C(=O)N1CCC[C@@H]1C(=O)O	none

Screening results as filed in PubChem BioAssay.
